In all, about 290,000 compounds went through this assay and about 3,000 (1%) were called active. What follows is part of a selection rich in actives, with near analogues and random picks from the rest. Values without a mark were called inactive. Rule as the data show it: active = inhibition mostly above about 36% (no sharp cut-off); inactive = mostly below about 34%.

The inhibition is the drop in the measured response relative to a control, in per cent.

A short description of the experiment: NOD1 signaling inhibitors, primary screen, cell-based, luminescence, uHTS (AID 1578).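 Also: HEK-293T reporter cells stimulated with the NOD1 agonist gamma-tri-DAP.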 Particulars: NOD1-driven NF-kB luciferase reporter cells, at 4 µM, stronger effect = higher value. For orientation: In a reporter assay the amount or activity of a reporter protein is the signal.
For `C=CCn1c(COc2ccccc2)nnc1SC(C)C(=O)N/N=C/c1cc(Cl)ccc1O` (stereo not given), the inhibition is 2%.

With `Oc1cccc(/C=N\Nc2nncc(-c3ccccc3)n2)c1`, the inhibition was -8.4%. The result for `COc1ccc(CCNC(=O)CNC(=O)c2nn(-c3ccc(OC)c(OC)c3)c(=O)c3ccccc23)cc1OC` reads -4.9%. For the compound `COc1ccc(CCN2C(=NC(=O)C(C)C)SC3CS(=O)(=O)CC32)cc1OC` (stereo not given), the inhibition was -10.6%. As for `O=C(Cn1nnc2ccccc21)N/N=C\c1cccs1`, the inhibition was -35.5%. Under `COc1ccc(/C=N/NC(=O)C2C3CCCCC32)cc1OC` (stereo not given) stands -9.5%.

With `CC1CCc2c(sc(NC(=O)c3ccco3)c2C(=O)O)C1` (stereo not given), the inhibition was 14.4%.

On to `CC(C)Cn1c(N)c(C(=O)COC(=O)c2ccc(Cl)cc2)c(=O)n(C)c1=O`, for which the inhibition was 4.6%. The result for `CC(=O)CCSc1ncnc2sc(-c3ccccc3)cc12` reads -75.9%. Under `COc1cccc(CNC(=O)Cn2cccc2)c1` stands 18.5%; under `O=C(NCCNC(=O)c1ccco1)c1ccco1`, 5%; under `CC(=O)NC(Cc1ccc(C)cc1)C(=O)NC1CCN(C(=O)c2ccc([N+](=O)[O-])cc2)CC1` (stereo not given), -4.9%. Take `Cc1nnc(NC(=O)C2CCCN(S(=O)(=O)Cc3ccccc3)C2)s1` (stereo not given): the inhibition was -8.7%.

As for `CC1CCN(c2ccc(-c3cccs3)nn2)CC1`, the inhibition was 31.4% (active). With `O=C(CSc1nn(-c2ccccc2)c(=S)s1)NC(=O)NCc1ccco1`, the inhibition was 17.4%.

As to `O=C(Nc1nnc(-c2ccccc2)o1)C1CCCCC1`, the inhibition was -11.8%. The result for `Cc1cc(C)c(C(CC(=O)c2cccs2)C(C#N)C#N)c(C)c1` (stereo not given) reads 26.3%; that for `O=C(C1CCN(Cc2cn[nH]c2-c2ccc(F)cc2F)CC1)N1CCOCC1`, -5.7%; that for `CCCCN(C)Cc1cc(=O)oc2ccc3ccccc3c12`, -5.4%. Under `CCOC(=O)c1cccc(NC(=O)/C=C/c2ccc3c(c2)OCO3)c1` stands 98% (active). Turning to `Cc1cc(C)cc(Oc2ccc(N)cc2)c1`, the inhibition was -28.1%. Under `COc1ccc(CCNC(=O)CN(c2ccc(OC)c(OC)c2)S(=O)(=O)c2ccc(C)cc2)cc1` stands 32.6%; under `Clc1ccc(-n2ncc3c(N4CCCCCC4)ncnc32)cc1`, 78.4% (active); under `O=C(c1ccc(Br)cc1)C1CCc2occc2C1=O` (stereo not given), -29.8%. On to `N#C/C(=C(\O)c1cc(Cl)sc1Cl)c1nc2ccccc2[nH]1`, for which the inhibition was 64.5% (active). The result for `CCC(C)[C@H](NC(=O)Nc1ccccc1F)C(=O)O` (stereo not given in full) reads -12.6%. Consider `Cc1nc(C)n(CCNC(=O)c2ccco2)n1`, for which the inhibition is -15.3%. In the case of `Cc1nc2c3cc(Cl)ccc3n(CCN3CCCCC3)c2s1`, the inhibition was -5.1%. Under `O=S(=O)(Nc1nnc(C(F)(F)F)s1)c1ccc(Cl)cc1` stands -6.4%. On to `O=C(CN1C(=O)c2ccccc2C1=O)Oc1ccc(Cl)cc1`, for which the inhibition is -14.3%. The result for `Cc1cccc(CN2CCc3c([nH]c4ccccc34)C2)c1` reads -0.6%; that for `Cc1ccc(C(=O)OC/C(O)=C(\C#N)c2nc3ccccc3[nH]2)cc1S(=O)(=O)N1CCOCC1`, 20.1%.

Turning to `CC1(c2cc([N+](=O)[O-])cc([N+](=O)[O-])c2)CC(C)(C)N(C(=O)c2ccccc2)c2ccccc21` (stereo not given), the inhibition was 4.5%. Under `COc1ccccc1N(C)S(=O)(=O)c1ccc(Cl)c(C(=O)NCCCN2CCOCC2)c1` stands -22.8%; under `CCN1CCN(c2ncnc3sc(C)c(-c4ccccc4)c23)CC1`, -8.6%. The result for `CC1=CN2C(=N)/C(=C/c3ccc([N+](=O)[O-])o3)C(=O)N=C2S1` reads 78.2% (active). Take `COc1ccc(N/N=C(/N=Nc2nc(C)cc(=O)[nH]2)c2ccccc2)cc1`: the inhibition is 11.2%.

As for `c1ccc(-c2ccccn2)nc1`, the inhibition is -28.9%.

With `CCOc1ccc(S(=O)(=O)Nc2cc(F)ccc2F)c2cccnc12`, the inhibition is -15.4%.

Take `O=C(CCl)c1ccc2c(c1)CCN2C(=O)C1CCCCC1`: the inhibition is 13%. Under `CC1=CS/C(=C(/C#N)C(=O)NCc2ccco2)N1c1ccccc1` stands 4%. For the compound `Nc1nc(-c2ccc(NC(=O)c3ccco3)cc2)cs1`, the inhibition was -4.3%. As for `CCN1/C(=C2\SC(=S)N(Cc3ccccc3)C2=O)Sc2ccccc21`, the inhibition is 4.6%.

In the case of `Cc1ccc(NNC(=O)CCc2ccccc2)c(C)c1`, the inhibition is -5%.

Regarding `CCCOc1ccc(C(=O)C(CN2CCCC2)c2ccccc2)cc1` (stereo not given), the inhibition was 31.5%. `COCCn1c(C)cc(C(=O)CSc2nc3ccccc3s2)c1C`: the inhibition is 54%. For the compound `CC1=CC(=C2C(=O)c3ccccc3C2=O)C=C(C)O1`, the inhibition is -62.6%.

With `COc1ccccc1NC(=S)NC(=O)/C=C/c1ccco1`, the inhibition was -34.4%. The result for `N#CC1=C(N2CCCCC2)c2cc3c(n2C1=O)CCCC3` reads 7.7%; that for `CN(Cc1cccs1)c1nc(-c2cccnc2)nc2ccccc12`, -37.4%. Under `COc1ccccc1NS(=O)(=O)c1cc(NC(=O)c2ccc3ccccc3n2)ccc1Cl` stands -24.5%; under `CC(C)NC(=O)C1CCN(C2CCN(C(=O)c3cc4c(s3)CCCCC4)CC2)CC1`, -13.9%; under `Clc1ccc(CNC2CCCC2)cc1`, 9.1%. On to `O=C(C1=NN[C@@H]2C(=O)N(c3cccc(C(F)(F)F)c3)C(=O)[C@H]12)c1ccc2ccccc2n1`, for which the inhibition is 87.5% (active). The result for `CCOC(=O)NC1(C(F)(F)F)C(=O)N(Cc2ccccc2)C2=C1C(=O)CC(C)(C)C2` (stereo not given) reads 0.2%.

Regarding `COc1ccc(N)cc1S(=O)(=O)Nc1ccccc1Cl`, the inhibition is 9.1%.

Turning to `CC(C)c1cccc(C(C)C)c1NC(=O)Cn1c(=O)cnc2ccccc21`, the inhibition was -9.4%. Under `COc1cc(OC)cc(-c2nnc(SCC(=O)Nc3cccc(C(=O)O)c3)s2)c1` stands -32.1%; under `CS(=O)(=O)N(CCC#N)Cc1ccc(/C=C2\C(=O)Nc3ccccc32)o1`, 57.1% (active).

For the compound `CCOc1ccc(N=Nc2ccc(O)c3ncccc23)cc1`, the inhibition is 25.7%. The result for `Cc1nc2c(c(=O)n1Cc1ccccc1Cl)c1nc3ccccc3nc1n2Cc1ccco1` reads 17.8%; that for `Cc1cc(C)n2nc(C(=O)N3CCN(c4ccc([N+](=O)[O-])cc4)CC3)nc2n1`, -21.8%; that for `Cc1cc(Cl)ccc1NC(=O)CCCN1C(=O)CCC1=O`, 1.3%. As to `CN(Cc1c(C(=O)N(C)Cc2ccccc2)nc2ccccn12)CC1Cc2ccccc2O1` (stereo not given), the inhibition is 64.7% (active). Turning to `CC(=O)c1ccc(OCc2cc(C(=O)NC3CCCCC3)no2)cc1`, the inhibition is -46.8%.

For `CC(=O)/C(C#N)=C1\NC(=O)C(Cc2ccccc2Cl)S1` (stereo not given), the inhibition was 14.5%. Under `Cc1ccc(F)cc1CNC(=O)c1cc(COc2ccc3ncccc3c2)on1` stands 59.8% (active). In the case of `COc1cc(/C=C/CO)cc(OC)c1OC/C=C(\C)CCC=C(C)C`, the inhibition was 0.8%.

For the compound `Cc1cccc(NC(=S)N/N=C/c2cccn2Cc2ccc(F)cc2)c1`, the inhibition is 23.3%.

On to `[O-][n+]1c2c(c3c4non(O)c4ccc31)CCCC2`, for which the inhibition is 79.7% (active).

Regarding `Cc1c(C(=O)N2CCCCC2)nn(-c2ccc(Cl)cc2)c(=O)c1C#N`, the inhibition was -10.3%.

As to `CC1(C)CC(=O)c2c(O)cc(O)cc2O1`, the inhibition was -18.9%. Regarding `COc1cccc(NC(=O)C2CCN(S(=O)(=O)c3ccc4c(c3)CC(C)N4C(C)=O)CC2)c1` (stereo not given), the inhibition was -22.9%. The result for `O=C(Nc1ccccc1)Nc1nc(-c2ccccc2)cs1` reads -13.8%.

Consider `Cc1nn(C)c(Cl)c1NC(=O)OCc1ccccc1`, for which the inhibition was -9.7%. The result for `CCOC(=O)C1=C(C)N=C2c3ccccc3C(=O)C2C1c1ccc(Br)cc1` (stereo not given) reads 72.4% (active).

For `O=C(CN1CCN(Cc2ccccc2)CC1)Nc1ccc([N+](=O)[O-])cc1C(=O)Nc1ccccc1F`, the inhibition is -2.7%. Turning to `COc1ccc(C(=O)C2CCCN(Cc3ccc4nonc4c3)C2)c(OC)c1` (stereo not given), the inhibition is -21.3%. Regarding `Cc1nn(CC(=O)NCC(C)c2ccccc2)c(=O)c2cccn12` (stereo not given), the inhibition is -28.8%.

Regarding `Nc1[nH]c(N=NC(=O)c2ccc(Cl)cc2)c2ccccc12`, the inhibition is -25.6%. The result for `Cc1csc(N/N=C/c2ccccn2)n1` reads 8.7%. Under `CN(C)C=NC(=O)c1cc(C(=O)c2ccccc2Cl)c[nH]1` stands -1.9%. In the case of `CC1CCCN(C(=O)CCNS(=O)(=O)c2ccc3c(c2)oc(=O)n3C)C1` (stereo not given), the inhibition was -23.9%. The result for `COc1ccc(N2CCN(C(=O)C3CCN(S(=O)(=O)c4c(C)noc4/C=C/N(C)C)CC3)CC2)cc1` reads -9.1%; that for `Cc1cc(C)c(Nc2cc(S(=O)(=O)O)c(N)c3c2C(=O)c2ccccc2C3=O)c(C)c1`, 69.6% (active); that for `CCn1cc(C(=O)NCCCOC)c(=O)c2cc(S(=O)(=O)N(C)C3CCCCC3)ccc21`, -10.9%. The result for `COc1cccc(C2CC(c3ccc(Cl)cc3)Nc3nc(N)nn32)c1` (stereo not given) reads 13.7%; that for `COc1cccc(C2C(C#N)=C(N)Oc3cc(C)n(Cc4ccccn4)c(=O)c32)c1OC` (stereo not given), -19.6%; that for `Nc1nc(=S)[nH]c2c1C1(CCCC1)Cc1ccccc1-2`, 14.3%.

Take `COc1ccc(C(=O)NC(=S)Nc2ccc(CN3CCOCC3)cc2)cc1`: the inhibition was -0.3%.

As for `COc1cc(CNc2cccc(C(=O)O)c2)cc(Br)c1OCC(=O)NC(C)(C)C`, the inhibition was 94.3% (active). As for `CC(=O)N1CCn2c3c(c(=O)c4cc(C)ccc42)CCC31` (stereo not given), the inhibition is -6.4%. The result for `Nc1c2c(nc3ccccc13)CCCC2` reads -26.6%. The result for `O=C(Nc1nnc(C(F)(F)F)s1)c1ccc(Br)s1` reads 84% (active). The result for `Cc1ccccc1C(=O)N1CCN(C(c2ccccc2)c2ccccc2)CC1` reads -1.2%.

Source of the values: PubChem BioAssay AID1578 (Sanford-Burnham Center for Chemical Genomics, 2009).
